Reference: PubChem BioAssay (NCATS)
Inconclusive results are not listed. Calls of active or inactive are those of the source. Unless noted, the call rests on the fitted dose curve; in most records, active means well fitted curve in the direction sought with a large enough effect; inconclusive means small, poorly fitted or top-dose-only effect, or another doubt; inactive means no such curve, though single readings can be large; an effect the other way counts as inactive or inconclusive.

Experiments:
[1] = target: ATP-dependent 6-phosphofructokinase (Trypanosoma brucei brucei) (UniProt O15648); test: qHTS Assay to Find Inhibitors of T. brucei phosphofructokinase: hit validation (AID 492961);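 further: luminescence reports ADP formed as PFK phosphorylates fructose-6-phosphate with ATP; on the % scale 0 is the no-effect control and ±100 the full control effect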
Sequence of ATP-dependent 6-phosphofructokinase (Trypanosoma brucei brucei) (O15648 whole entry, looked up): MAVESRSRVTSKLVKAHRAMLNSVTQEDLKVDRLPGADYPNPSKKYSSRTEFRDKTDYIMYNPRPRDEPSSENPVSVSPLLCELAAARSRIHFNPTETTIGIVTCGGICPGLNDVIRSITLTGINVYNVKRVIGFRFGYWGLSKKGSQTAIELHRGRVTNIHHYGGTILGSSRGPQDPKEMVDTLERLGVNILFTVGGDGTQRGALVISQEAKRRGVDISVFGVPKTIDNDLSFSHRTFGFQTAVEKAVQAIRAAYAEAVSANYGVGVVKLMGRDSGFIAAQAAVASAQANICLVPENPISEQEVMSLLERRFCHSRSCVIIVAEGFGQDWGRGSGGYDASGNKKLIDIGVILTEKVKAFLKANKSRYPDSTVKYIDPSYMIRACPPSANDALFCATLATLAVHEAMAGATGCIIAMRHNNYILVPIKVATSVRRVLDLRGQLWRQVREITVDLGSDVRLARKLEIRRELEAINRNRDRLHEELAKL
Procedure, shortened: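 In this biochemical qHTS validation, titrated compounds were tested against 1.25 nM PFK with 0.1 mM ATP and 0.5 mM F6P. Percent activity came from controls lacking or containing enzyme.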

[2] = target: Ubiquitin carboxyl-terminal hydrolase 1 (Homo sapiens) (UniProt O94782); test: Inhibitors of USP1/UAF1: Pilot qHTS (AID 504865);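 further: rhodamine fluorescence freed from ubiquitin-rhodamine substrate followed over time; top concentration of the series differs between compounds; on the % scale 0 is the no-effect control and ±100 the full control effect; nearly all actives have a fitted effect of over 35% in size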
Sequence of Ubiquitin carboxyl-terminal hydrolase 1 (Homo sapiens) (O94782 whole entry, looked up): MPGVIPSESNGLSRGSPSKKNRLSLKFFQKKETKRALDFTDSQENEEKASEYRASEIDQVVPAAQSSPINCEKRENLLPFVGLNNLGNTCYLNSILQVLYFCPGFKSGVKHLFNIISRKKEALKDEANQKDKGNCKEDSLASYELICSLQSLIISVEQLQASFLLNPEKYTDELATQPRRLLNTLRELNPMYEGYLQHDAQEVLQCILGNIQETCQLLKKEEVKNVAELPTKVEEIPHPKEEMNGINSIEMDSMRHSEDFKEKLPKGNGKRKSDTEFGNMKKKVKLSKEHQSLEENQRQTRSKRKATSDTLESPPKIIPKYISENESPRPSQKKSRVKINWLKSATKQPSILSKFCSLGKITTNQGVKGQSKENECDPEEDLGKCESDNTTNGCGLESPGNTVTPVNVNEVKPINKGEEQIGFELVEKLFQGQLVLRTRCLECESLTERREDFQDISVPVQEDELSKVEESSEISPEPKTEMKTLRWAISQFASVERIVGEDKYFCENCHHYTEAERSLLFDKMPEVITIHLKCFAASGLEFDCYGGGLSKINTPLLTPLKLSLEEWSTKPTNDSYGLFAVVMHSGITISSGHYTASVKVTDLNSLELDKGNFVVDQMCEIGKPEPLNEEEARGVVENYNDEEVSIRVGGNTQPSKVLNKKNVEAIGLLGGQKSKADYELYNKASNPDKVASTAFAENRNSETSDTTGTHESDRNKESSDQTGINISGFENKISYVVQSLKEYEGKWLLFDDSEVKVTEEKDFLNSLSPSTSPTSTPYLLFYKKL
Procedure, shortened: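 Enzyme-free wells gave the negative control, while test wells held 1nM USP1/UAF1 preincubated with compound for 15 min at room temperature. Ub-Rho at 150nM final started the reaction, and fluorescence at 480/540 nm was recorded kinetically.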

[3] = target: Luciferin 4-monooxygenase (Photinus pyralis) (UniProt P08659); test: Biochemical firefly luciferase enzyme assay for NPC (AID 624030);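 further: purified P. pyralis luciferase at 10 nM with luciferin and ATP substrate; 0% = DMSO and -100% = full luciferase inhibition by PTC124 control; nearly all actives have a fitted effect of over 70% in size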
Sequence of Luciferin 4-monooxygenase (Photinus pyralis) (P08659 whole entry, looked up): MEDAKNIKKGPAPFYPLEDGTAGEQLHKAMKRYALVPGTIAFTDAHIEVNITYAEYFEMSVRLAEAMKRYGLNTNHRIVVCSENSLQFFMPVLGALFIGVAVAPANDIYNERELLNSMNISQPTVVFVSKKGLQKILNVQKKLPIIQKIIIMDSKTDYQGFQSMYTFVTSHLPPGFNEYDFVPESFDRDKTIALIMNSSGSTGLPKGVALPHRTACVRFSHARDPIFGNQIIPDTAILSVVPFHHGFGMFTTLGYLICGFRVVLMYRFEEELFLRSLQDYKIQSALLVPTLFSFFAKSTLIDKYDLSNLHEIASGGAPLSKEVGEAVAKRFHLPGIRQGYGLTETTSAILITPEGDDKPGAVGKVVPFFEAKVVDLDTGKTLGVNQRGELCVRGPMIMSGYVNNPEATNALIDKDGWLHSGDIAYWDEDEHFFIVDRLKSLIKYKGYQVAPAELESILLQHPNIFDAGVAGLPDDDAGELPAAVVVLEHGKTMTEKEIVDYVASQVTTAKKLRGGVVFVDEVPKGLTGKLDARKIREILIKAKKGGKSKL
Procedure, shortened: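 Direct inhibition of firefly luciferase enzyme (10 nM final, 50 mM Tris Acetate) assessed by luminescence within 5 minutes. Percent activity scaled between DMSO and PTC124 positive control, with concentration-effect curves classified by fit quality and response.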

[4] = S16 Schwann cell viability assay (CellTiter-Glo assay) (AID 624031);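 further: native untransfected S16 rat Schwann cells; cellular ATP luminescence as a viability measure; plate controls were DMSO-treated cells for no effect and cell-free wells for full effect; nearly all actives have a fitted effect of over 70% in size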
Procedure, shortened: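 Rat S16 Schwann cells without reporter constructs received compound or DMSO for 24 h at 37 °C under 5% CO2. Cellular ATP was then quantified by CellTiter-Glo luminescence, with vehicle wells defined as 0% activity and cell-free wells as reference.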

[5] = S16 Schwann cell PMP22 intronic element firefly luciferase assay (AID 624032);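 further: plate controls were DMSO for no effect and PTC124 positive control mean for full effect; nearly all actives have a fitted effect of over 30% in size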
Procedure, shortened: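 Luciferase reporter of PMP22 intronic-element expression in stably transfected S16 rat Schwann cells, read by ONE-Glo luminescence after 24 h compound exposure at 37 C. Activity scaled between DMSO (0%) and positive-control PTC124; concentration-effect curves quality-classified.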

[6] = Primary qHTS for inhibitors of SARS-S pseudo-typed particle cell entry (AID 1479145; calls by dose curve; further: on the % scale 0 is the no-effect control and ±100 the full control effect; nearly all actives have a fitted effect of over 45% in size); conditions: outcome: dose series up to 57.1 µM unless noted
[7] = Primary qHTS for Huh7 cytotoxicity: counterscreen for inhibitors of MERS-S pseudotyped particle cell entry (AID 1479147; calls by dose curve; further: on the % scale 0 is the no-effect control and ±100 the full control effect); conditions: outcome: dose series up to 57.1 µM unless noted
[8] = Primary qHTS for inhibitors of MERS-S pseudo-typed particle cell entry (AID 1479149; calls by dose curve; further: nearly all actives have a fitted effect of over 60% in size); conditions: outcome: dose series up to 57.1 µM unless noted
[9] = Primary qHTS for Vero E6 cytotoxicity: counterscreen for inhibitors of SARS-S pseudo-typed particle cell entry (AID 1479150; calls by dose curve); conditions: outcome: dose series up to 57.1 µM unless noted
[10] = target: Cytochrome P450 2D6 (Homo sapiens) (UniProt P10635); test: Cytochrome P450 family 2 subfamily D member 6 (CYP2D6) small molecule antagonists: luciferase biochemical (cell-free) qHTS assay (AID 1645840; active means well fitted curve in the direction sought with a large enough effect in the repeat runs; an effect the other way counts as inactive or inconclusive; further: on the % scale 0 is the no-effect control and ±100 the full control effect; nearly all actives have a fitted effect of over 55% in size)
Sequence of Cytochrome P450 2D6 (Homo sapiens) (P10635 whole entry, looked up): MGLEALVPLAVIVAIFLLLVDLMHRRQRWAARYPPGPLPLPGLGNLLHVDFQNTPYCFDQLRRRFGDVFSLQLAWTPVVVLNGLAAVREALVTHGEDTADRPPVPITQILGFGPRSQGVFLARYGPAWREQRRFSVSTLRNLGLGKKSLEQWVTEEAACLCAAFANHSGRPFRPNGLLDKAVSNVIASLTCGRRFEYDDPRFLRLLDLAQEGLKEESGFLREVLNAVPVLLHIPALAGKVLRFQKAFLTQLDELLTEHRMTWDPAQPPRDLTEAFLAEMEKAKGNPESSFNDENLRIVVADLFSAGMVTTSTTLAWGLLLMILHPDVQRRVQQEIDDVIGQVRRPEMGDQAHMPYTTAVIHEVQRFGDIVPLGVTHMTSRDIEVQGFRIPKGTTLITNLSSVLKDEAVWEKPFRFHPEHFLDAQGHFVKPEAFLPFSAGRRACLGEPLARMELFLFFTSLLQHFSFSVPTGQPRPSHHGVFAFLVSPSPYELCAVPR
Procedure, shortened: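 P450-Glo CYP2D6 system: proluciferin substrate converted by enzyme to luciferin, read by luminescence proportional to activity. Enzyme-substrate mix with compound 10 min at room temperature, then NADPH regeneration 1 h before detection reagent.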

[11] = target: Cytochrome P450 2C9 (Homo sapiens) (UniProt P11712); test: Cytochrome P450 family 2 subfamily C member 9 (CYP2C9) small molecule antagonists: luciferase biochemical (cell-free) qHTS assay (AID 1645842; active means well fitted curve in the direction sought with a large enough effect in the repeat runs; an effect the other way counts as inactive or inconclusive; further: on the % scale 0 is the no-effect control and ±100 the full control effect; nearly all actives have a fitted effect of over 55% in size)
Sequence of Cytochrome P450 2C9 (Homo sapiens) (P11712 whole entry, looked up): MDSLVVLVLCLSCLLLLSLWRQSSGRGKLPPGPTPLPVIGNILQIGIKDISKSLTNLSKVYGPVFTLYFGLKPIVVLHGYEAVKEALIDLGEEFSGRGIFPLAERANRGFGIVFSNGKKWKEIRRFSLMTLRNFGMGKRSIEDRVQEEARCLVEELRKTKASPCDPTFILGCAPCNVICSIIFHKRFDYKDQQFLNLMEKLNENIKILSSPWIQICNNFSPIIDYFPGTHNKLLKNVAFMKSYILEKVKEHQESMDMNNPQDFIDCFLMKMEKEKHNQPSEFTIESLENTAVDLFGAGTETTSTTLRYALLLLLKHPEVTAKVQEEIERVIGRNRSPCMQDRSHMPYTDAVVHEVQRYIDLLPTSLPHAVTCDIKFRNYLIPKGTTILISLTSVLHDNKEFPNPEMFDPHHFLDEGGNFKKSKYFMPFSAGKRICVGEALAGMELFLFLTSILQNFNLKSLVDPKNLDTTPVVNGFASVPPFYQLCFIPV
Procedure, shortened: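 P450-Glo CYP2C9 system: proluciferin substrate with enzyme in mix containing 0.4% BSA, 10 min at room temperature, then NADPH regeneration solution added and incubated 1 h at 37C. Detection reagent stopped reaction; luminescence read after 20 min as RLU.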

[12] = Cytotoxicity counterscreen for inhibitors of SARS-CoV-2 cell entry (AID 1645845; calls by dose curve; further: nearly all actives have a fitted effect of over 50% in size); conditions: outcome: dose series up to 57.1 µM unless noted
Procedure, shortened: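 ATP-content luminescence (ATPLite 1step, 15 min RT) read after 48 h compound exposure of Expi293F cells stably expressing human ACE2; normalized to cells-only wells and media-only wells.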

[13] = target: Glutathione peroxidase 1 (Homo sapiens) (UniProt P07203); test: Primary qHTS Assay for Inhibitors of Recombinant Selenoprotein Glutathione Peroxidase 1 (GPX1) (AID 1845191); further: on the % scale 0 is the no-effect control and ±100 the full control effect; nearly all actives have a fitted effect of over 65% in size
Sequence of Glutathione peroxidase 1 (Homo sapiens) (P07203 whole entry, looked up): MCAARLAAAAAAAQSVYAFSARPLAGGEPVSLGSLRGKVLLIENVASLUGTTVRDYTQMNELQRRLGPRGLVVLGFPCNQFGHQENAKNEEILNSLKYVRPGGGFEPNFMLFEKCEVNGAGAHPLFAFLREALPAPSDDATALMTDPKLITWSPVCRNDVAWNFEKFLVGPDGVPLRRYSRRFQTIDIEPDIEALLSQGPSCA
Procedure, shortened: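 NADPH consumption tracked by fluorescence at 340/450 nm between t=0 and t=15 min, room temperature. Final mix: 10 nM GPX1, 100 nM glutathione reductase, 1 mM GSH, 0.5 mM NADPH, 0.5 mM cumene hydroperoxide, 0.01% BSA; 30 min compound–enzyme preincubation.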

[14] = target: Phospholipid hydroperoxide glutathione peroxidase GPX4 (Homo sapiens) (UniProt P36969); test: Primary qHTS Assay for Inhibitors of Recombinant Selenoprotein Glutathione Peroxidase 4 (GPX4) (AID 1845192); further: on the % scale 0 is the no-effect control and ±100 the full control effect; nearly all actives have a fitted effect of over 65% in size
Sequence of Phospholipid hydroperoxide glutathione peroxidase GPX4 (Homo sapiens) (P36969 whole entry, looked up): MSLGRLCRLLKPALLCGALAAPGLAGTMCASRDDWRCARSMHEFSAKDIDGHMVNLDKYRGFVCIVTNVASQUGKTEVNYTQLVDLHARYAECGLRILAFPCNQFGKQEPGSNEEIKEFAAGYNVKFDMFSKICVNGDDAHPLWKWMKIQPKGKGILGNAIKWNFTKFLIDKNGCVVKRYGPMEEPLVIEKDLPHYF
Procedure, shortened: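 NADPH consumption followed by fluorescence at 340/450 nm, t=0 and after 15 min at room temperature. Reaction started with cumene hydroperoxide (0.5 mM final) after 30 min compound–GPX4 preincubation; final 200 nM GPX4, 100 nM GR, 1 mM GSH, 0.5 mM NADPH.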

[15] = qHTS profiling for inhibitors of Plasmodium falciparum proliferation (AID 504749);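 further: 0% = DMSO vehicle and full inhibition = artemisinin control; nearly all actives have a fitted effect of over 60% in size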; conditions: P. falciparum in erythrocytes, SYBR Green DNA, 72 h, at 28.7 µM (top of the series)
Procedure, shortened: (§1)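 In a 72 h erythrocytic culture (37 C, humidified, 5% CO2) at 2.5% hematocrit and 0.3% starting parasitemia, compounds were tested; SYBR Green I in detergent lysis buffer stained parasite DNA overnight.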

3D7 = test: as above; conditions: P. falciparum in erythrocytes, SYBR Green DNA, 72 h; series mostly up to 28.7 µM
Procedure, shortened: as §1

7G8 = test: as above; conditions: P. falciparum in erythrocytes, SYBR Green DNA, 72 h; series mostly up to 12.8 µM
Procedure, shortened: as §1

AA1029 = test: as above; conditions: P. falciparum in erythrocytes, SYBR Green DNA, 72 h; series mostly up to 28.7 µM
Procedure, shortened: as §1

AS120 = test: as above; conditions: P. falciparum in erythrocytes, SYBR Green DNA, 72 h; series mostly up to 28.7 µM
Procedure, shortened: as §1

ATS189 = test: as above; conditions: P. falciparum in erythrocytes, SYBR Green DNA, 72 h; series mostly up to 28.7 µM
Procedure, shortened: as §1

ATS95 = test: as above; conditions: P. falciparum in erythrocytes, SYBR Green DNA, 72 h; series mostly up to 28.7 µM
Procedure, shortened: as §1

C2A = test: as above; conditions: P. falciparum in erythrocytes, SYBR Green DNA, 72 h; series mostly up to 28.7 µM
Procedure, shortened: as §1

CP185 = test: as above; conditions: P. falciparum in erythrocytes, SYBR Green DNA, 72 h; series mostly up to 28.7 µM
Procedure, shortened: as §1

CP191 = test: as above; conditions: P. falciparum in erythrocytes, SYBR Green DNA, 72 h; series mostly up to 28.7 µM
Procedure, shortened: as §1

CP192 = test: as above; conditions: P. falciparum in erythrocytes, SYBR Green DNA, 72 h; series mostly up to 28.7 µM
Procedure, shortened: as §1

CP194 = test: as above; conditions: P. falciparum in erythrocytes, SYBR Green DNA, 72 h; series mostly up to 28.7 µM
Procedure, shortened: as §1

CP201 = test: as above; conditions: P. falciparum in erythrocytes, SYBR Green DNA, 72 h; series mostly up to 28.7 µM
Procedure, shortened: as §1

CP203 = test: as above; conditions: P. falciparum in erythrocytes, SYBR Green DNA, 72 h; series mostly up to 28.7 µM
Procedure, shortened: as §1

CP211 = test: as above; conditions: P. falciparum in erythrocytes, SYBR Green DNA, 72 h; series mostly up to 28.7 µM
Procedure, shortened: as §1

CP215 = test: as above; conditions: P. falciparum in erythrocytes, SYBR Green DNA, 72 h; series mostly up to 28.7 µM
Procedure, shortened: as §1

CP217 = test: as above; conditions: P. falciparum in erythrocytes, SYBR Green DNA, 72 h; series mostly up to 28.7 µM
Procedure, shortened: as §1

CP237 = test: as above; conditions: P. falciparum in erythrocytes, SYBR Green DNA, 72 h; series mostly up to 28.7 µM
Procedure, shortened: as §1

CP238 = test: as above; conditions: P. falciparum in erythrocytes, SYBR Green DNA, 72 h; series mostly up to 28.7 µM
Procedure, shortened: as §1

CP247 = test: as above; conditions: P. falciparum in erythrocytes, SYBR Green DNA, 72 h; series mostly up to 28.7 µM
Procedure, shortened: as §1

CP250 = test: as above; conditions: P. falciparum in erythrocytes, SYBR Green DNA, 72 h; series mostly up to 12.8 µM
Procedure, shortened: as §1

CNC(C)[C@@H](O)c1ccc(O)cc1 (stereo partly specified)
inactive: Potency [1] | Potency [2] | Potency [3] | Potency [4] | Potency [5] | Potency [6] | Potency [7] | Potency [8] | Potency [9] | Potency [10] | Potency [11] | Potency [12] | Potency [13] | Potency [14] | activity, negative = inhibition ([15]; parasite line A) 1.09% | activity, negative = inhibition ([15]; parasite line B) 3.21% | Potency (3D7) | Potency (7G8) | Potency (AA1029) | Potency (AS120) | Potency (ATS189) | Potency (ATS95) | Potency (C2A) | Potency (CP185) | Potency (CP191) | Potency (CP192) | Potency (CP194) | Potency (CP201) | Potency (CP203) | Potency (CP211) | Potency (CP215) | Potency (CP217) | Potency (CP237) | Potency (CP238) | Potency (CP247) | Potency (CP250)
